# Hits are enriched below; roughly 6.5% of the tested compounds scored in any of these assays.
# Marburg entry inh – Marburg virus entry inhibition; Marburg virus pseudotyped entry inhibition, cell reporter; Potency, µM (highest dose often 37.8 µM), for the others: at the top dose activity change, negative = inhibition, usual class: inhibitors; hit rate 1.8% among 300,000; calls by dose curve; tested in HEK293 cells; note: potency is the fitted concentration of half-maximal effect
# Lassa entry inh – Lassa virus entry inhibition; Lassa virus pseudotype entry inhibition, cell reporter; Potency, µM (top dose mostly 37.9 µM), inactives show at the highest dose activity change, negative = inhibition, hits mostly inhibitors; hit rate 1.2% among 300,000; AID 540256; calls by dose curve; tested in HEK293 cells; note: potency is the fitted concentration of half-maximal effect; nearly all actives have a fitted effect of over 50% in size
# VACV mCherry inh – inhibitors of vaccinia virus infection (mCherry reporter signal); hit rate 0.63% among 310,000; AID 720579; Potency, µM (doses to about 36.5 µM), for the others: top-dose activity change, negative = inhibition, hits mostly inhibitors; Vaccinia virus mCherry reporter infection, fluorescence; calls by dose curve; tested in A549 cells; note: potency is the fitted concentration of half-maximal effect; nearly all actives have a fitted effect of over 35% in size
# FMDV inh – blocks foot and mouth disease virus; hit rate 1.2% among 410,000; FMDV antiviral cell-based qHTS; Potency, µM (highest dose often 57.9 µM), for inactives: at the highest dose activity change, negative = inhibition, most hits filed as inhibitors; AID 1159524; calls by dose curve; tested in HEK293T cells; note: read-out not given here; potency is the fitted concentration of half-maximal effect; nearly all actives have a fitted effect of over 45% in size
# HCMV antiviral – blocks human cytomegalovirus replication; HFF cells, HCMV-luciferase reporter, 72 h; stronger effect = lower value; activity change, negative = inhibition, % at 57.5 µM; hit rate 4.5% among 410,000; AID 1259415; in the data active = activity change below about -60%; inconclusive = no clear call, values can overlap the other calls; inactive = above about -39%
#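 Screen run at 2 compound doses on HFFs infected with reporter HCMV, MOI 1 PFU/cell. Luciferase activity from cell lysates at 72 h post infection gave inhibition relative to buffer-only and Salinomycin wells.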
# VACV Venus inh – vaccinia inhibition (Venus reporter); Potency, µM (highest dose often 36.5 µM), for the others: at the highest dose activity change, negative = inhibition, most hits filed as inhibitors; Vaccinia virus Venus reporter expression, fluorescence; hit rate 0.46% among 330,000; calls by dose curve; tested in A549 cells; note: potency is the fitted concentration of half-maximal effect; nearly all actives have a fitted effect of over 30% in size
# * hit, by the source's call; i = inactive; ? = inconclusive; . = no result given; [ ] = dose if it differs, or a comment. % is set by controls: 0 for no effect and ±100 for the full control effect.
SMILES,Marburg entry inh,Lassa entry inh,VACV mCherry inh,FMDV inh,HCMV antiviral,VACV Venus inh
Cc1sc2ncnc(N3CCN(Cc4ccccc4)CC3)c2c1-c1ccccc1,3%[46.1 µM],?,-9%,28µM*,-21,0%
COc1cc(CN2CCc3nc(N4CCN(c5ncccn5)CC4)ncc3C2)cc(OC)c1OC,.,?,-25%,28µM*,-63*,?
O=c1c(-c2ccc(Cl)cc2)nc2cnc(N3CCNCC3)nc2n1Cc1cccs1,.,.,.,-15%,.,.
Cc1c(C(=N)C(C#N)C#N)c(=N)oc2c1ccc1ccccc12,.,.,-17%,-4%,-75*,?
Cc1ccc(-c2nc(C(=O)NCC3CCCO3)cc3c2[nH]c2ccccc23)cc1 (stereo unspecified),.,.,?,?,-95*,-26%
C[C@H]1C=CC(=O)O[C@H]1c1ccccc1,.,.,?,-28%,-77*,3.2µM*
COc1ccc(C(=O)N/N=C/C(Br)=C/c2ccccc2)cc1,-2%,6%,-27%,-6%,-65*,-13%
COc1cc2[nH]c3c(N4CCN(c5ccc(Cl)cc5)CC4)ncnc3c2cc1OC,?,1%,-13%,-22%,?,?
NC1(C(=O)O)CCCCC1,?,5%,.,.,.,.
CCC(C)(C)c1ccc(Oc2cccc(C(=O)O)c2)cc1,4%[46.1 µM],17%[46.1 µM],-5%,38%,88,4%
C/C(=N\NC(N)=S)c1ccc(Cl)s1,-11%,-11%,0.35µM*,-25%,-67*,?
Cc1cccc2c(N)c3c(nc12)CCCC3 (tested in a mixture with another compound),.,.,.,-18%,-33,.
Cc1cc(=O)n2[nH]cc(-c3ccccc3)c2n1,?,25%,-27%,-2%,3,-24%
CC(C)CCn1c(N2CCC(C(N)=O)CC2)nc2c1c(=O)[nH]c(=O)n2C,-11%,14%,1%,-18%,-94*,4%
COc1ccccc1CCC(=O)Nc1cccc(S(=O)(=O)N2CCCCCC2)c1,-12%,-5%,-19%,8%,9,?
CCCS(=O)(=O)N1CC(=O)N(c2cccc(Cl)c2C)C(C)(C(=O)NC2CCCC2)C1 (stereo unspecified),.,-6%[46.1 µM],-11%,6%,0,-7%
CCC(C)(C)n1nnnc1C(c1cc2ccc(OC)cc2[nH]c1=O)N1CCc2ccccc2C1 (stereo unspecified),-22%,-12%,.,-12%,-75*,.
COc1cc2c(NC3CCN(C)CC3)nc(N3CCCCC3)nc2cc1OCCOCCN(C)C,.,.,10µM*,.,.,13µM*
COc1ccc(/C=c2\[nH]c(=O)/c(=C/c3ccc(OC)c(OC)c3)[nH]c2=O)cc1OC,.,.,24%,.,.,-9%
O=C(Nc1ccc2nn(-c3ccccc3)nc2c1)c1ccc2c(c1)OCCO2,-20%[46.1 µM],?,.,25µM*,?,-29%
COc1ccccc1NC(=O)C1=C(C)Nc2c(C(=O)Nc3ccc(F)cc3)cnn2C1c1ccc(Cl)cc1 (stereo unspecified),.,?,i,-7%,?,-14%
COc1ccc2[nH]cc(CCNC(C)=O)c2c1,?,0%,-2%,-19%,-2,-16%
CC(=O)[C@]1(O)Cc2c(O)c3c(c(O)c2[C@@H](O[C@H]2C[C@H](N)[C@H](O)[C@H](C)O2)C1)C(=O)c1c(O)cccc1C3=O,0.056µM*,0.16µM*,.,.,.,.
COc1ccc(-c2cc(C(=O)NCc3ccc(F)cc3)c3c(-c4ccc(F)cc4)[nH]nc3n2)cc1OC,.,?,?,-24%,-101*,?
Cc1ccc(C2CC(c3ccccc3)=NN2c2ccc(S(N)(=O)=O)cc2)cc1 (stereo unspecified),.,.,-3%,-11%,-5,-11%
Cc1ccc(C2c3c(-c4cc(C)ccc4O)n[nH]c3C(=O)N2Cc2ccco2)cc1 (stereo unspecified),?,?,-13%,-10%,-33,?
COc1ccc(-c2nnc(NC(=O)c3ccc(S(=O)(=O)N4COCC4(C)C)cc3)o2)cc1,?,?,-25%,-23%,-62*,?
O=C(CC1C(=O)NCCN1Cc1cccc(Oc2ccccc2)c1)NCCc1ccccn1 (stereo unspecified),?,6.3µM*,-12%,-17%,23,-26%
CCOC(=O)N[C@H](C(=O)N1CCC[C@H]1C(=O)NC1CCCC1)c1ccccc1,.,.,.,.,6,.
Cc1ccccc1NC(=O)C(C)OC(=O)C1CC(=O)N(Cc2ccco2)C1 (stereo unspecified),.,.,.,-2%,-102*,.

# Bioassay records (PubChem)
